# High-throughput results deposited in PubChem BioAssay by several laboratories.
# AddAB inh = less growth of phage-infected E. coli with AddAB. E. coli expressing H. pylori AddAB, absorbance growth. inhibition, % at 11.9 µM. 330,000 tested, 0.29% active. AID 435030; in the data active = inhibition above about 12%;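 note: 0% = vehicle wells of infected cells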
# phage Ecoli inh = E. coli growth loss with phage present; growth absorbance; inhibition, % at 11.9 µM; 360,000 tested, 0.26% active; AID 651602; in the data active = inhibition above about 11%
# Tat export inh = inhibitors of E. coli Tat protein transport; E. coli MC4100 TorA-mCherry Tat export, fluorescence; inhibition, % at 10 µM; 340,000 tested, 0.036% active;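 active = mean replicate inhibition at least 50% and at least half of replicates individually reaching 50%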;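 note: exported cargo escapes ClpAP degradation while cytoplasmic cargo is degraded and loses fluorescence; 0% = median of neutral control wells and 100% = median of NaSCN control wells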
# E coli growth-1 = bacterial growth inhibition, counter-screen for AddAB inhibitors; inhibition, % at 11.9 µM; 330,000 tested, 0.27% active; E. coli V3065 growth, OD600 absorbance, 18 h;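 active = inhibition above the campaign's mean inhibition across all tested compounds plus 3 SD, cut at about 9.9% in these data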;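 note: uninfected addAB+ strain grown without phage in ampicillin broth; 0% = DMSO wells and 100% = ciprofloxacin 0.95 µg/ml wells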
# E coli growth-2 = inhibitors of Escherichia coli growth; OD600, 23 h; stronger effect = lower value; AID 1053175; OD600 absorbance (no concentration beside the values); 330,000 tested, 0.21% active;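 active = OD600 absorbance below the run mean of sample wells minus 3.6 SD, in any replicate, cut at about 0.56 in these data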
# RecBCD conf = confirmation: growth loss of phage-infected RecBCD+ E. coli (RecBCD inhibitor screen) | E. coli V66 + T4 2- phage, growth OD | inhibition, % at 11.9 µM | shares compounds with phage Ecoli inh | 890 tested, 45% active;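 active = mean inhibition over triplicates exceeding the hit threshold derived in the original primary screen, cut at about 11% in these data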
# Ecoli viability = inhibits E. coli viability, flagging RecBCD hits as nonselective. absorbance (OD) growth. shares compounds with phage Ecoli inh. AID 651983. inhibition, % at 11.9 µM. 890 tested, 29% active; in the data active = inhibition above about 20%;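 note: E. coli strain V66 grown with compound alone and no phage infection; 0% = bacteria with DMSO vehicle only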
# AddAB phage OD = growth loss of phage-infected AddAB E. coli, RecBCD counter-screen. shares compounds with phage Ecoli inh. E. coli expressing H. pylori AddAB + T4 phage, OD growth; gene 2 mutant T4, recBCD-deleted host. inhibition, % at 11.9 µM. 890 tested, 45% active;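 active = mean inhibition above the solvent-only control wells' mean plus 3 SD, cut at about 22% in these data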;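 note: higher means less bacterial growth from phage killing when AddAB is blocked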
# * = called active by the depositor; nt = not tested or not shown. Shown are actives, neighbours in structure and some others; about 0.51% of the full set was active somewhere.
SMILES,AddAB inh,phage Ecoli inh,Tat export inh,E coli growth-1,E coli growth-2,RecBCD conf,Ecoli viability,AddAB phage OD
Cc1ccc(C(O)=C2C(=O)C(=O)N(CC(C)O)C2c2ccc(N(C)C)cc2)cc1 (centres undefined),nt,nt,nt,nt,0.715,nt,nt,nt
O=C(N/N=C/c1c(O)n(Cc2ccccc2)c(=O)c2ccccc12)c1cccnc1,6,15*,-1,11*,0.71,9,11,20
CCOC(=O)CC1c2ccc(C(F)(F)F)cc2S(=O)(=O)N1C1CCCC1 (centres undefined),nt,nt,nt,nt,0.702,nt,nt,nt
O=S(=O)(Nc1ncccn1)c1ccc(NC(=S)Nc2ccc(Cl)cc2)cc1,7,11*,22,6,nt,4,3,5
O=C(O)c1ccc(S(=O)(=O)/N=C2\C=C(Nc3ccccc3F)C(=O)c3ccccc32)cc1,9,13*,-13,2,0.62,5,6,12
C#CCNC(=O)C1=CC(C2CCCCC2)CC(OCc2ccc(CO)cc2)O1 (centres undefined),nt,nt,nt,nt,0.709,nt,nt,nt
CNCCCCOc1ccccc1-c1ccccc1,-1,21*,2,-1,0.64,0,2,4
O=C(Nc1ccccc1)Nc1cc(OCC(F)(F)F)cc(OCC(F)(F)F)c1,nt,16*,-3,nt,0.69,4,6,2
CN(C(C(=O)OC(C)(C)C)c1ccccc1)S(=O)(=O)c1cccc(S(=O)(=O)N(C)C(C(=O)OC(C)(C)C)c2ccccc2)c1 (centres undefined),nt,nt,nt,nt,0.731,nt,nt,nt
CCOC(=O)Nc1ccc(S(=O)(=O)Nc2onc(C)c2C)cc1,1,-1,nt,-2,0.66,nt,nt,nt
Oc1ccc2c(c1)oc1cc(O)ccc12,1,1,2,-2,0.59,nt,nt,nt
CCc1nnc(NS(=O)(=O)c2ccc(N)cc2)s1,8,12*,8,8,0.63,8,5,19
CCCCCCCCN1C(CC(=O)O)c2cc(C(F)(F)F)ccc2S1(=O)=O (centres undefined),nt,nt,nt,nt,0.653,nt,nt,nt
S=C(NCC1CCCCC1)Nc1ccc(Oc2ccccc2)cc1,3,8,-10,3,0.69,nt,nt,nt
Cc1noc(NS(=O)(=O)c2ccc(N)cc2)c1C,10,11*,-2,8,0.66,3,2,23*
O=C(NN=Cc1ccc(OC(F)F)cc1OC(F)F)c1cccc(S(=O)(=O)N2CCOCC2)c1,nt,nt,nt,nt,0.705,nt,nt,nt
CCN(C(C)=O)c1cnc(C=NNC(N)=S)c2ccccc12,nt,20*,-19,nt,nt,15*,17,32*
CCOc1c(Br)cc(CNc2ccc(N3CCOCC3)cc2)cc1OC,-1,98*,4,1,0.69,0,0,-2
Cc1cc(C(=O)N2C(C)CCCC2C)no1 (centres undefined),0,2,7,-1,0.66,nt,nt,nt
Nc1nnc(-c2ccc([N+](=O)[O-])o2)s1,nt,92*,-21,nt,0.069*,100*,102*,100*
COc1cccc(NC(=O)CN(C)C(=O)CC2CCCCC2)c1,nt,-1,2,nt,0.68,nt,nt,nt
O=C(Nc1ccccc1)Nc1cc(Cl)cc(Cl)c1,7,11,-14,9,nt,nt,nt,nt
O=C(O)CN1C(=O)/C(=C\c2cc(Br)ccc2OCc2ccc(Cl)cc2)SC1=S,nt,2,18,nt,0.64,nt,nt,nt
CN(CC(=O)Nc1cccc(F)c1)C(=O)CC1CCCCC1,-4,11*,4,-1,0.63,2,1,5
CC(=NNc1nnc2c3ccccc3n(C)c2n1)c1ccc(C)o1,nt,nt,nt,nt,0.635,nt,nt,nt
SMILES,AddAB inh,phage Ecoli inh,Tat export inh,E coli growth-1,E coli growth-2,RecBCD conf,Ecoli viability,AddAB phage OD
CC(C)(C)C1C=C(C(=O)N2CCN(Cc3ccc4c(c3)OCO4)CC2)OC(OCc2ccc(CO)cc2)C1 (centres undefined),nt,nt,nt,nt,0.671,nt,nt,nt
O=C(Nc1ccc(Cl)cc1)c1cc2c(cc1O)[nH]c1ccccc12,11,12*,0,10*,0.17*,10,14,4
Cc1cc(C(=O)N(C2CCCCC2)C2CCCCC2)no1,3,12*,0,-3,0.64,-1,0,-1
COc1ccc(C=NNC(=O)c2cc(O)c(O)c(O)c2)cc1Cn1cc([N+](=O)[O-])cn1,nt,nt,nt,nt,0.691,nt,nt,nt
Nc1ccc(S(=O)(=O)Nc2ncccn2)cc1,2,11*,-2,1,0.61,6,3,13
O=C(N/N=C\C=C\c1ccc([N+](=O)[O-])o1)c1cccs1,nt,98*,23,nt,nt,105*,107*,104*
COc1ccc(Cn2c(O)c(/C=N/NC(=O)c3cccnc3)c3ccccc3c2=O)cc1,nt,15*,4,nt,0.66,8,10,14
O=C(Nc1ccc(N2CCCC2)c(Cl)c1)c1ccc([N+](=O)[O-])o1,nt,8,-22,nt,0.62,nt,nt,nt
FC(F)Sc1ccc(NC(=S)NC2CCCCC2)cc1,10,12*,0,7,0.64,4,6,5
CN(C(=O)c1cc(COc2ccc(F)c(F)c2)on1)C1CCOC1 (centres undefined),-11,11*,-6,0,0.65,-1,-1,4
CCc1nnc(NS(=O)(=O)c2ccc(N3C(=O)c4ccccc4C3=O)cc2)s1,6,3,-20,3,0.66,nt,nt,nt
O=C(NNC(=O)c1cc(-c2cccnc2)nc2ccccc12)Nc1ccc(Cl)cc1,8,13*,-2,6,0.52*,9,9,2
NC(=S)NN=Cc1nccc2c(N)cccc12,nt,23*,nt,nt,nt,32*,39*,35*
Cc1ccc(-c2[nH]c3cc(C(=O)NCCCn4ccnc4)ccc3c(=O)c2O)cc1,11,11*,-3,8,0.68,3,5,7
O=S(=O)(Nc1cc(Sc2ncn[nH]2)c(O)c2ccccc12)c1ccccc1,nt,11*,-5,nt,0.61,2,1,0
CCC1OC(=O)C(C)C(OC2C[C@@](C)(OC)C(O)C(C)O2)C(C)C(O[C@@H]2OC(C)CC(N(C)C)C2O)[C@](C)(O)CC(C)C(=NOCOCCOC)C(C)C(O)[C@]1(C)O (some centres undefined),9,12*,7,10.0*,nt,5,5,4
Cc1ccc(C(=O)CC(=O)COc2ccc(Cl)cc2C)cc1,-4,12*,0,-4,0.64,7,9,5
FC(F)Sc1ccc(NC(=S)NCC2CCCCC2)cc1,8,13*,-8,9,0.54,3,5,6
O=c1c(O)cccc2cc(O)c(O)c(O)c12,11,14*,53*,11*,0.63,8,9,10
O=C(NC1CC1)C1=CC(C2CCCCC2)CC(OCCCCO)O1 (centres undefined),nt,nt,nt,nt,0.701,nt,nt,nt
CCc1ccc(NC(=S)Nc2ccc(S(=O)(=O)Nc3ncccn3)cc2)cc1,3,12*,19,1,0.68,1,-1,6
O=C(Nc1ccc(Cl)cc1)Nc1ccc(S(=O)(=O)Nc2ncccn2)cc1,0,6,10,2,0.59,nt,nt,nt
CC(C)NC(=S)Nc1ccc(S(=O)(=O)Nc2ncccn2)cc1,2,2,-3,1,0.69,nt,nt,nt
